TDP1 cell noCPT: qHTS for Inhibitors of human tyrosyl-DNA phosphodiesterase 1 (TDP1): qHTS in cells in absence of CPT | DT40 Tdp1-/- hTDP1 cells, no CPT, ATP luminescence, 48 h | Potency, µM (top dose mostly 46.2 µM), without a hit: at the highest dose activity change, negative = growth inhibition, hits mostly inhibitors | hit rate 15% among 420,000; note: nearly all actives have a fitted effect of over 55% in size
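Chicken DT40 Tdp1-/- cells stably complemented with human TDP1 were seeded at 400 cells/well with DMSO in place of 20 nM camptothecin. After compound pinning, cells grew at least 48 hr at 37 °C; viability read by CellTiter-Glo luminescence.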
RORgamma inh: blocks mouse ROR gamma transcriptional activity. hit rate 5.4% among 310,000. Potency, µM (titrated, usually from 53.6 µM), inactives show at the top dose activity change, negative = inhibition, hits mostly inhibitors. AID 2551. Drosophila S2 Gal4-RORgamma UAS-luciferase reporter, 20 h; note: nearly all actives have a fitted effect of over 60% in size
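A Gal4/UAS one-hybrid system in insect cells: metallothionein-promoter Gal4–ROR gamma fusion plus Photinus luciferase reporter. Copper sulfate 700 uM final, 20 hr ambient incubation, luminescent detection after 10 min with reagent.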
VP16 counter: inhibits Gal4-VP16 luciferase reporter, ROR gamma counter-screen; hit rate 3.5% among 310,000; Potency, µM (series often up to 53.6 µM), for inactives: at the top dose activity, negative = inhibition, hits mostly inhibitors; Drosophila S2 Gal4-VP16 UAS-luciferase, luminescence, 20 h;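 note: Gal4-VP16 expression switched on by copper sulfate through the metallothionein promoter; nearly all actives have a fitted effect of over 50% in size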
TDP1 cell CPT: DT40-hTDP1 cell growth loss with CPT; chicken DT40 Tdp1-/-;hTDP1 cells + 20 nM CPT, ATP luminescence, 48 h; Potency, µM (series often up to 46.2 µM), without a hit: at the top dose activity change, negative = growth inhibition, hits mostly inhibitors; hit rate 12% among 420,000; AID 686979; note: nearly all actives have a fitted effect of over 55% in size
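Cell growth measured by CellTiter-Glo luminescence after a minimum 48 h, 37 C compound exposure with 20 nM CPT in Tdp1-knockout DT40 cells stably expressing hTDP1, seeded 400/well; qHTS titration format.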
TDP1 inh: blocks human tyrosyl-DNA phosphodiesterase 1; Q9NUW8; recombinant TDP1, AlphaScreen DNA substrate cleavage; Potency, µM (titrated, usually from 130 µM), without a hit: top-dose activity change, negative = inhibition, usual class: inhibitors; hit rate 0.28% among 350,000; AID 485290; note: nearly all actives have a fitted effect of over 40% in size
Target sequence (Q9NUW8 whole entry, looked up): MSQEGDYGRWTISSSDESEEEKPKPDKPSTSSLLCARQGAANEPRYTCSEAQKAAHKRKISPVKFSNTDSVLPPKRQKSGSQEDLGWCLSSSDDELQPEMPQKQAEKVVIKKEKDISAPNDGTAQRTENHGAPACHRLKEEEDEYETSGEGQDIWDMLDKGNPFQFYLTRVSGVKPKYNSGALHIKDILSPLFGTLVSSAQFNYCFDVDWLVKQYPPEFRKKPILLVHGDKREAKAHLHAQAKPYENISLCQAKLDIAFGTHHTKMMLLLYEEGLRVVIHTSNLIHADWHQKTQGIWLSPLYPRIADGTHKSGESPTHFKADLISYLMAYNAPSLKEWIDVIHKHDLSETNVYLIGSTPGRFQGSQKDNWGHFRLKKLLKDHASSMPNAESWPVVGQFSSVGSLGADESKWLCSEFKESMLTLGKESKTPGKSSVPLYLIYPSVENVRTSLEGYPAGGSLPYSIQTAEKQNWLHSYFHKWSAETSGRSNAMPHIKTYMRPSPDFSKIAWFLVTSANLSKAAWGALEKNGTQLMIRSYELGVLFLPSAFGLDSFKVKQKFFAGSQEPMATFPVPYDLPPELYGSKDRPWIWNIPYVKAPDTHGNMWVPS
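Recombinant human Tdp1 (E. coli-expressed, 1 nM final) preincubated with compounds 15 min at room temperature, then 5'-biotin/3'-phosphotyrosine-FITC DNA substrate (15 nM final) added for 5 min. AlphaScreen beads (10 ug/ml final) added 10 min; cleavage lowers signal.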
Active calls of the source: *; [ ] = remark or other dose. Shown are actives, neighbours in structure and some others; about 19% of the full set was active somewhere. Calls come from the whole dose curve; as a rule, active = well fitted curve in the direction sought with a large enough effect; inconclusive = small, poorly fitted or top-dose-only effect, or another doubt; inactive = no such curve, though single readings can be large; an effect the other way counts as inactive or inconclusive. % is set by controls: 0 for no effect and ±100 for the full control effect; potency is the fitted concentration of half-maximal effect.

Screening COc1ccc(-n2cc(CNCc3cnc4ccccn34)c(-c3cccc(F)c3)n2)cc1 returned TDP1 cell noCPT inconclusive, RORgamma inh -43%, VP16 counter 0% and TDP1 cell CPT inconclusive.
Screening O=C(N/N=C/c1cccc(O)c1)c1ccc(NC(=O)C2CCCCC2)cc1 returned TDP1 cell noCPT inconclusive, RORgamma inh inconclusive, VP16 counter -10% and TDP1 cell CPT inconclusive.
CCOc1ccccc1NC(=O)C(NC(=O)C1CCC(C)CC1)C(C)C (configuration not stated) was read as TDP1 cell noCPT 4%, RORgamma inh 3%, VP16 counter 5%, TDP1 cell CPT -2% and TDP1 inh 2%.
`Cc1cc(C)c(NC(=O)Cn2c(=O)n(Cc3ccc4c(c3)OCO4)c(=O)c3ccccc32)c(C)c1` gave TDP1 cell noCPT inconclusive, TDP1 cell CPT -27% and TDP1 inh 1%.
For COc1ccc(-c2[nH]c(-c3ccc(F)cc3)nc2SCC(=O)Nc2ccc(OC)c(OC)c2)cc1 the results were TDP1 cell noCPT inconclusive, TDP1 cell CPT 16µM* and TDP1 inh 8%.
O=C(c1cccc(Cl)c1)N1CCN(c2ccc3c(c2)C2CC3CCN2C(=O)OCc2ccccc2)CC1 (configuration not stated) was read as TDP1 cell noCPT 15µM* and TDP1 cell CPT inconclusive.
O=c1[nH]c(=O)n([C@@H]2O[C@H](CO)[C@@H](O)[C@H]2O)cc1F was read as TDP1 cell noCPT 0.06µM*, RORgamma inh 7%, VP16 counter -18%, TDP1 cell CPT 0.11µM* and TDP1 inh -3%[56.1 µM].
Screening Cc1nc2ccccc2nc1N1CCCCC1 returned TDP1 cell noCPT -7%, RORgamma inh 19%, VP16 counter 16%, TDP1 cell CPT inconclusive and TDP1 inh 3%.
O=C1COc2ccc(S(=O)(=O)NCc3ccccc3)cc2N1 was read as TDP1 cell noCPT 6%, RORgamma inh 7%, VP16 counter 5%, TDP1 cell CPT -3% and TDP1 inh 15%.
Screening Cc1ccc(-c2nc(-c3ccccn3)no2)cc1Cl returned TDP1 cell noCPT 12µM*, RORgamma inh 3.5µM*, VP16 counter 5.6µM*, TDP1 cell CPT inconclusive and TDP1 inh 4%.
Oc1cccc2ccc(/C=C/c3c(F)cccc3Cl)nc12 was read as TDP1 cell noCPT inconclusive, RORgamma inh 3.2µM*, VP16 counter inconclusive, TDP1 cell CPT inconclusive and TDP1 inh -8%.
Screening CN(c1cccc(NC(=O)Nc2cccc(Cl)c2)c1)S(C)(=O)=O returned TDP1 cell noCPT 16µM*, RORgamma inh inconclusive, VP16 counter 19%, TDP1 cell CPT inconclusive and TDP1 inh 3%.
For O=C(c1ccc(CS(=O)Cc2cccc(Cl)c2)o1)N1CCN(C2CCCCC2)CC1 (configuration not stated) the results were TDP1 cell noCPT 18%, RORgamma inh 3%, VP16 counter 14%, TDP1 cell CPT -12% and TDP1 inh 3%.
For Cn1c(SCC(=O)NCc2ccccc2)ncc(C(=O)Nc2ccccc2)c1=O the results were TDP1 cell noCPT inconclusive, TDP1 cell CPT 12µM* and TDP1 inh -2%.
Screening CCn1ncc(C(=O)Nc2cccc(Cl)c2)c1C returned TDP1 cell noCPT inconclusive, RORgamma inh 23%, VP16 counter 14%, TDP1 cell CPT 15% and TDP1 inh 0%.
Screening CCC(=O)C1CCCN(C(=O)c2cccc(OC3CCN(S(C)(=O)=O)CC3)c2)C1 (configuration not stated) returned TDP1 cell noCPT -7% and TDP1 cell CPT -26%.
For COc1ccc(NS(=O)(=O)c2cc3c4c(c2)CCN4C(=O)CC3)c(OC)c1 the results were TDP1 cell noCPT -21%, TDP1 cell CPT -16% and TDP1 inh -3%.
For COCCCN(C(C)=O)c1nc(-c2ccc(OC)cc2)cs1 the results were TDP1 cell noCPT inconclusive, RORgamma inh -4%, VP16 counter 4%, TDP1 cell CPT 15µM* and TDP1 inh 4%.
For COc1ccc2c(c1OC)C(=O)N1c3ccccc3C(=O)N(c3ccc(F)cc3)C21 (configuration not stated) the results were TDP1 cell noCPT 12µM*, RORgamma inh -12%, VP16 counter 1%, TDP1 cell CPT inconclusive and TDP1 inh 6%.
For Cc1cc(C2C(C#N)=C(N)Oc3n[nH]c(C)c32)c(C)s1 (configuration not stated) the results were TDP1 cell noCPT inconclusive, RORgamma inh 10µM*, VP16 counter 11µM*, TDP1 cell CPT 8.2µM* and TDP1 inh 6%.
CCOc1ccc(/C=C2\NC(=S)NC2=O)cc1 was read as TDP1 cell noCPT -28%, RORgamma inh inconclusive, VP16 counter inconclusive, TDP1 cell CPT inconclusive and TDP1 inh 4%.
CCCCOc1ccc(CN2CCCCC2)cc1 was read as TDP1 cell noCPT -11%, RORgamma inh -19%, VP16 counter -16%, TDP1 cell CPT -22% and TDP1 inh 0%.
Screening COC(=O)c1ccc(OCC(=O)c2ccccc2)cc1 returned TDP1 cell noCPT inconclusive, RORgamma inh inconclusive, VP16 counter 2%, TDP1 cell CPT -3% and TDP1 inh 0%.
`COC(=O)c1ccc(/C=C/C(=O)c2ccc(OC)c(OC)c2)cc1` gave TDP1 cell noCPT inconclusive, RORgamma inh 4%, VP16 counter -6%, TDP1 cell CPT inconclusive and TDP1 inh 6%.
`COc1ccccc1/C=c1\sc2nc(-c3ccccc3OC)nn2c1=O` gave TDP1 cell noCPT 16µM*, RORgamma inh -16%, VP16 counter -8%, TDP1 cell CPT inconclusive and TDP1 inh 4%.
COc1ccc(CC(=O)Nc2ccccc2Oc2ccccc2)cc1 was read as RORgamma inh 26%, VP16 counter 15% and TDP1 inh -3%.
For COc1ccccc1CN1CCC(CNC(=O)c2cnn(-c3ccc(Cl)cc3)c2C2CCN(C(=O)OC(C)(C)C)CC2)CC1 the results were TDP1 cell noCPT 5.2µM*, TDP1 cell CPT 3.7µM* and TDP1 inh 6%.
`Cc1ccc(OCC(=O)Nc2cccc3ccc(C)nc23)c(C)c1` gave TDP1 cell noCPT inconclusive, TDP1 cell CPT inconclusive and TDP1 inh -2%.
O=C(CN1CCN(C(=O)CNC(=O)c2ccc(N3CCCC3=O)cc2)CC1)Nc1ccccc1Cl was read as TDP1 cell noCPT -6%, TDP1 cell CPT -2% and TDP1 inh 1%.

Bioassay records from PubChem BioAssay.
